The source of these data is PubChem BioAssay (Tox21).

The target of assay [1] is Cytochrome P450 2C19 (Homo sapiens) (UniProt P33261). As to the kind of experiment: Cytochrome P450 Family 2 Subfamily C Member 19 (CYP2C19) small molecule antagonists: luciferase reporter qHTS assay (AID 1671197). Also: nearly all actives have a fitted effect of over 65% in size. In a few lines: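 Quantitative high-throughput screen of the Tox21 library using CYP2C19 with proluciferin substrate. Reaction: NADPH regeneration, 37C, 1 h, after 10 min compound preincubation at room temperature. Readout: luminescence.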
Sequence of Cytochrome P450 2C19 (Homo sapiens) (P33261 whole entry, looked up): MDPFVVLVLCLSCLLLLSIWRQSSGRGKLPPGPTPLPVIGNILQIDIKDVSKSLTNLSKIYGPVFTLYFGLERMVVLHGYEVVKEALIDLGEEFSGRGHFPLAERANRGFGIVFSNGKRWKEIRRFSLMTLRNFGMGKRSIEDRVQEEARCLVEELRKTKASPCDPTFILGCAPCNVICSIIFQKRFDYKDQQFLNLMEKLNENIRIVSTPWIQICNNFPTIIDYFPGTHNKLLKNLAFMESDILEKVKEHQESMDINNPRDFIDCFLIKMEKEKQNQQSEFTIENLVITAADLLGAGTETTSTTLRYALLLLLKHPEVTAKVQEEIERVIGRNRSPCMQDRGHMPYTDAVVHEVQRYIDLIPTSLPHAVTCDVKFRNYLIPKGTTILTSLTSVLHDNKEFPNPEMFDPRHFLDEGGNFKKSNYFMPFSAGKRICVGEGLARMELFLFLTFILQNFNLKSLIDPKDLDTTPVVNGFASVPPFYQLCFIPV
In general terms: A reporter such as luciferase makes a cellular process visible.

For assay [2], the target named is Cytochrome P450 2C9 (Homo sapiens) (UniProt P11712). As to the kind of experiment: Cytochrome P450 Family 2 Subfamily C Member 9 (CYP2C9) small molecule antagonists: luciferase reporter qHTS assay (AID 1671198). Also: nearly all actives have a fitted effect of over 50% in size. In a few lines: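 P450-Glo proluciferin substrate with CYP2C9 enzyme; 10 min RT preincubation, then NADPH regeneration 1 h at 37C; luciferin detection reagent 20 min RT, luminescence in relative luminescence units.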
Sequence of Cytochrome P450 2C9 (Homo sapiens) (P11712 whole entry, looked up): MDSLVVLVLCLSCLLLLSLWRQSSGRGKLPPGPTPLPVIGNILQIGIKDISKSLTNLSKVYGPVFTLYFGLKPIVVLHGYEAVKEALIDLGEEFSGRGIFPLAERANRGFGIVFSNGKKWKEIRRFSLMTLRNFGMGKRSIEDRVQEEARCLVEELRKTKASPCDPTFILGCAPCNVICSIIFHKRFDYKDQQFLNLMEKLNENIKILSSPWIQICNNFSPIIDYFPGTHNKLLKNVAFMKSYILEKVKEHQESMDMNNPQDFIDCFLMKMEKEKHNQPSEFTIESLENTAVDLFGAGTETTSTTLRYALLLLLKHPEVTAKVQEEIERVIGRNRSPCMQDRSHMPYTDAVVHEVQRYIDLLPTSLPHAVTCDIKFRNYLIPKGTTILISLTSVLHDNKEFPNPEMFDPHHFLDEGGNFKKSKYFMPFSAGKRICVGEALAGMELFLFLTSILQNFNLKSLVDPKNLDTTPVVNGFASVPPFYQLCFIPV

For assay [3], the target named is Cytochrome P450 1A2 (Homo sapiens) (UniProt P05177). In words: Cytochrome P450 Family 1 Subfamily A Member 2 (CYP1A2) small molecule antagonists: luciferase reporter qHTS assay (AID 1671199). Also: nearly all actives have a fitted effect of over 50% in size. In a few lines: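 Inhibition of CYP1A2 conversion of proluciferin to luciferin, detected by luminescence. Reaction run 1 h at room temperature with NADPH regeneration after brief compound preincubation.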
Sequence of Cytochrome P450 1A2 (Homo sapiens) (P05177 whole entry, looked up): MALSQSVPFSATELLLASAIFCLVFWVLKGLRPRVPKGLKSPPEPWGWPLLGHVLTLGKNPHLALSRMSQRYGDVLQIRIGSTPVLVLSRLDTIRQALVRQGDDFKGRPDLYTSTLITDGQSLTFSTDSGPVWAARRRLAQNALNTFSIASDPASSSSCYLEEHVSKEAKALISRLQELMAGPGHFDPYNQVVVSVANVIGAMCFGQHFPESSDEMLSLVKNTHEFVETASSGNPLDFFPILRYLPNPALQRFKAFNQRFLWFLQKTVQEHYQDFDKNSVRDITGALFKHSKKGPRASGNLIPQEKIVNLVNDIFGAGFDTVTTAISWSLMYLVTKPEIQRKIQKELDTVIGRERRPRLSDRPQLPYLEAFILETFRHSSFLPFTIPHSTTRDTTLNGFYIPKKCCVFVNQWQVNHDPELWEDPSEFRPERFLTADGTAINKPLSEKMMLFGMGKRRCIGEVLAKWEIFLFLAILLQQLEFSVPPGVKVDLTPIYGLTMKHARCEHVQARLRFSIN

Assay [4] addresses Voltage-gated inwardly rectifying potassium channel KCNH2 (Homo sapiens) (UniProt Q12809). In words: Human Ether-a-go-go-Related Gene (hERG) channel small molecule antagonists: fluorescence cell-based qHTS assay (AID 1671200). Also: nearly all actives have a fitted effect of over 50% in size. In a few lines:
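First, 1000 cells per well are seeded and cultured overnight at 37 C. Next, FluxOR II dye is loaded for 1 h at room temperature, protected from light. After 10 more minutes, stimulus is added and fluorescence is read.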
On the technique in general: hERG is a cardiac potassium channel; its block is linked to QT prolongation.

Assay [5] deals with Cytochrome P450 3A4 (Homo sapiens) (UniProt P08684). In words: Cytochrome P450 Family 3 Subfamily A Member 4 (CYP3A4) small molecule antagonists: luciferase reporter qHTS assay (AID 1671201). Also: nearly all actives have a fitted effect of over 50% in size. In a few lines:
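Enzyme and proluciferin substrate are mixed with test chemicals for 10 min, then NADPH regeneration system drives turnover for 1 h at room temperature. A detection reagent halts the reaction; luminescence after 20 min gives relative activity.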

Where “and” joins values, the source holds several entries; their conditions need not be identical. Identical values can stand only once. Inconclusive results are not listed. Calls of active or inactive are those of the source. Calls follow the shape of the dose curve; as a rule, active = well fitted curve in the direction sought with a large enough effect in the repeat runs; inconclusive = weak or mixed curves; inactive = no such curve, though single readings can be large; an effect the other way counts as inactive or inconclusive.
Potency is read from the fitted curve at half-maximal effect.

Sequence of Voltage-gated inwardly rectifying potassium channel KCNH2 (Homo sapiens) (Q12809 whole entry, looked up): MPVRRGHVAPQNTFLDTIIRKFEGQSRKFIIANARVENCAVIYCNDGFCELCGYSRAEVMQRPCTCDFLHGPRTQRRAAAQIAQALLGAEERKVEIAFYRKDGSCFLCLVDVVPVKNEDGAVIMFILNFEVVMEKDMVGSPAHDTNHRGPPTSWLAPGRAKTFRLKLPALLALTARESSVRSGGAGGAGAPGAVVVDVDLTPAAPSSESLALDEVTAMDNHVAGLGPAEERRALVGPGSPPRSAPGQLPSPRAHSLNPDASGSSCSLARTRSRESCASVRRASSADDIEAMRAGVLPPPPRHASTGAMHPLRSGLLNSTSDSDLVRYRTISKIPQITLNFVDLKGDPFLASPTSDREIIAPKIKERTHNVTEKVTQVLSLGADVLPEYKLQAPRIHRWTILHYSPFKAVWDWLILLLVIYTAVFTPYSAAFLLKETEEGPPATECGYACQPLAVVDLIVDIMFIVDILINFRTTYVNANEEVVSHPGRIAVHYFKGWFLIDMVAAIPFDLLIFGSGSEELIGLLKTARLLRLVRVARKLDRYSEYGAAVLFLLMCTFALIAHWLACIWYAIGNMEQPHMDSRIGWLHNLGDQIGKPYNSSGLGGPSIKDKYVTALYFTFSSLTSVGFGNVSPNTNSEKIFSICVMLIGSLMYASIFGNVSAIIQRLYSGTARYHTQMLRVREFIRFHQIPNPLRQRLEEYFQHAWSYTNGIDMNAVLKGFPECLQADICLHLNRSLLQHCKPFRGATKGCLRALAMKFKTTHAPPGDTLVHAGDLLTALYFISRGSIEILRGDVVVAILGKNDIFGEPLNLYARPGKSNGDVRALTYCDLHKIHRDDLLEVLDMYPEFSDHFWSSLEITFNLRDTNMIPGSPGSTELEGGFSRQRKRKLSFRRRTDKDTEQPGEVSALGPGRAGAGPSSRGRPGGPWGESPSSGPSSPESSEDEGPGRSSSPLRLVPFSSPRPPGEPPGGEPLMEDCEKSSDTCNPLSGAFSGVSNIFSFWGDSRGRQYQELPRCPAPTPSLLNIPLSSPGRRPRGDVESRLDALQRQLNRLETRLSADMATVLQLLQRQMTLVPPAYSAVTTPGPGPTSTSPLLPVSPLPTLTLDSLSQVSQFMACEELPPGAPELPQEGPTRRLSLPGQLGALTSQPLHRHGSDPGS
Sequence of Cytochrome P450 3A4 (Homo sapiens) (P08684 whole entry, looked up): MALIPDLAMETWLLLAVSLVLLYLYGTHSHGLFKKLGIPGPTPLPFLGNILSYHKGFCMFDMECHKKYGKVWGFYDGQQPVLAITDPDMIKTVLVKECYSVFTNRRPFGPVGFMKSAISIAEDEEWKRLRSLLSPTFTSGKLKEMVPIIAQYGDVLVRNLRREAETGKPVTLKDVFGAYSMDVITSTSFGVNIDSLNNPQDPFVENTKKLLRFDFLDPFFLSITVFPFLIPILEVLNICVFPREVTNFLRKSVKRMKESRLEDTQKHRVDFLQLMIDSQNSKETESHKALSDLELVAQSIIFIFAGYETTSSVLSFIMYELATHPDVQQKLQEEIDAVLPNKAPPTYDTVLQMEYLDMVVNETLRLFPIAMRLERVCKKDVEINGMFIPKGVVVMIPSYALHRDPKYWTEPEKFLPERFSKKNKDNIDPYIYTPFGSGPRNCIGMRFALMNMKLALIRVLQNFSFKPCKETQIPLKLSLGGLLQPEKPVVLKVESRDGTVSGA

For the compound `CN1CCCN=C1COC(=O)C(O)(c1ccccc1)C1CCCCC1` (centres undefined), the Potency entry in assay [1], in assay [2] and in assay [3] was “inactive” in each case. In addition, the Potency in assay [4] was 4.77 µM (active).

For `O=C(O)c1cccc(-c2noc(-c3ccccc3F)n2)c1`, the Potency was 0.776 µM (active) in assay [1], 2.45 µM (active) in assay [2] and 4.56 µM (active) in assay [3]. Besides, in assay [4], the Potency result is “inactive”.

On to `C=C1CCC2CC1C2(C)C` (centres undefined), for which the Potency entry in assay [1], in assay [2], in assay [3] and in assay [4] was “inactive” throughout.

Take `CC(CN(C)C)C(C)(O)Cc1ccc(Cl)cc1` (centres undefined): the Potency result in assay [1], in assay [2], in assay [3] and in assay [5] was “inactive” each time.

In the case of `Oc1c(I)cc(I)c2cccnc12`, the Potency entry in assay [1], in assay [2], in assay [3], in assay [4] and in assay [5] was “inactive” throughout.

In the case of `c1ccc2c(c1)CCc1ccccc1N2`, the Potency was 8 µM (active) and 8.71 µM (active) in assay [1]; 40.1 µM (active) and 13.8 µM (active) in assay [2]; 7.13 µM (active) and 5.49 µM (active) in assay [3]. Besides, the Potency entry in assay [4] and in assay [5] was “inactive” each time.

Turning to `O=C1Cc2ccccc2N1c1c(Cl)cccc1Cl`, the Potency is 11.2 µM (active) in assay [1], 35.6 µM (active) in assay [2], 19.5 µM (active) in assay [4] and 17.8 µM (active) in assay [5]. For the same compound, the Potency entry in assay [3] is “inactive”.

For `COc1cc(Nc2c(C#N)cnc3cc(OCCCN4CCN(C)CC4)c(OC)cc23)c(Cl)cc1Cl`, the Potency result in assay [1], in assay [2], in assay [3] and in assay [5] was “inactive” each time.

`CC1=C(Br)C(=O)C(Br)=C/C1=C(/c1ccccc1S(=O)(=O)O)c1cc(Br)c(O)c(Br)c1C`: the Potency was 27.2 µM (active) in assay [1], 15.3 µM (active) in assay [2], 19.2 µM (active) in assay [3] and 24.2 µM (active) in assay [5]. Moreover, the Potency result in assay [4] is “inactive”.

On to `O=C=Nc1ccc(Cl)c(Cl)c1`, for which the Potency result in assay [1] and in assay [4] was “inactive” throughout. Besides, the Potency in assay [2] was 39.3 µM (active); in assay [3], 35 µM (active); in assay [5] it was 31.2 µM (active).

`CNC(=O)c1cnn(-c2nc(N)c3ncn([C@@H]4O[C@H](CO)[C@@H](O)[C@H]4O)c3n2)c1`: the Potency result in assay [1], in assay [2], in assay [3], in assay [4] and in assay [5] was “inactive” each time.

With `Cc1cc(C)cc(N)c1`, the Potency is 7.19 µM (active) in assay [1], 11.4 µM (active) in assay [2], 36 µM (active) in assay [3] and 3.21 µM (active) in assay [5]. Besides, the Potency entry in assay [4] is “inactive”.

Take `N#CCCN(CCO)CCO`: the Potency result in assay [1], in assay [2], in assay [3], in assay [4] and in assay [5] was “inactive” each time.

As for `CN1C(=O)N(c2ccccc2Br)Cc2cnc(Nc3ccc4c(c3)OCC(CO)O4)nc21` (centres undefined), the Potency in assay [1] is 7.1 µM (active); in assay [2] it was 11.2 µM (active); in assay [3], 28.3 µM (active); in assay [4], 43.6 µM (active). In addition, the Potency result in assay [5] was “inactive”.

Regarding `O[C@@H]1CO[C@H]2[C@@H]1OC[C@@H]2O`, the Potency result in assay [1], in assay [2], in assay [3], in assay [4] and in assay [5] was “inactive” each time.

Consider `O=c1cc(-c2ccccc2)oc2ccc3ccccc3c12`, for which the Potency is 3.56 µM (active) in assay [1], 3.17 µM (active) in assay [2], 5.64 µM (active) in assay [3] and 17.8 µM (active) in assay [5]. Further, the Potency result in assay [4] was “inactive”.

Take `C/C=C/C=C/C=O`: the Potency entry in assay [1], in assay [2], in assay [3], in assay [4] and in assay [5] was “inactive” throughout.

`O=[N+]([O-])c1ccc(Nc2ccc(Nc3ccccc3)c(S(=O)(=O)O)c2)c([N+](=O)[O-])c1`: the Potency result in assay [1], in assay [3], in assay [4] and in assay [5] was “inactive” in each case. Further, in assay [2], the Potency is 35.6 µM (active).

As for `Cc1ccc(CO)cc1`, the Potency result in assay [1], in assay [2], in assay [4] and in assay [5] was “inactive” each time. Besides, in assay [3], the Potency was 32.1 µM (active).

For `C1COC1`, the Potency entry in assay [1], in assay [2], in assay [3], in assay [4] and in assay [5] was “inactive” throughout.

`O=C(CCc1ccc(O)cc1)c1c(O)cc(O)cc1O`: the Potency is 40.8 µM (active) in assay [1], 20.5 µM (active) in assay [2], 36.4 µM (active) in assay [3] and 12.9 µM (active) in assay [5]. The Potency entry in assay [4] was “inactive”.

Regarding `CCCCC(CC)COP(=O)(O)O` (centres undefined), the Potency in assay [1] and in assay [2] was 40.6 µM (active) each time. Moreover, the Potency entry in assay [3], in assay [4] and in assay [5] was “inactive” each time.

Turning to `O=C(CCCN1CC=C(n2c(=O)[nH]c3ccccc32)CC1)c1ccc(F)cc1`, the Potency entry in assay [1], in assay [2], in assay [3] and in assay [5] was “inactive” throughout.

In the case of `OCCOCC#CCOCCO`, the Potency entry in assay [1], in assay [2], in assay [3], in assay [4] and in assay [5] was “inactive” each time.

With `O=C(O)CCC(=O)C(=O)O`, the Potency entry in assay [1], in assay [2], in assay [3], in assay [4] and in assay [5] was “inactive” each time.

As for `C=COCC(C)C`, the Potency result in assay [1], in assay [2], in assay [3], in assay [4] and in assay [5] was “inactive” each time.

For `CC(=O)NC1(c2cccc(F)c2)CCN(CC[C@@]2(c3ccc(Cl)c(Cl)c3)CN(c3ccccc3)C(=O)CO2)CC1`, the Potency was 6.34 µM (active) in assay [1], 8.96 µM (active) in assay [2] and 13.8 µM (active) in assay [4]. Moreover, the Potency entry in assay [3] and in assay [5] was “inactive” in each case.

On to `CN1C(C(=O)Nc2ccccn2)=C(O)c2sccc2S1(=O)=O`, for which the Potency entry in assay [1], in assay [3], in assay [4] and in assay [5] was “inactive” in each case. In addition, the Potency in assay [2] was 13.8 µM (active).

As for `CCCCCCCC/C=C\CCCCCCCCCCCC(=O)O`, the Potency entry in assay [1], in assay [2], in assay [3], in assay [4] and in assay [5] was “inactive” each time.

Consider `O=C(Cn1ccnc1[N+](=O)[O-])NCCO`, for which the Potency entry in assay [1], in assay [2], in assay [3], in assay [4] and in assay [5] was “inactive” throughout.
